Bioassay records (PubChem)
D1 potentiator = human D1 dopamine receptor positive modulation; HEK293 TREx D1 cells, calcium flux, dopamine EC20 potentiation; potentiation, % at 10 µM; 360,000 tested, 0.036% active; in the data active = potentiation above about 30%; also: 0% is about no effect
Target sequence (P21728 whole entry, looked up): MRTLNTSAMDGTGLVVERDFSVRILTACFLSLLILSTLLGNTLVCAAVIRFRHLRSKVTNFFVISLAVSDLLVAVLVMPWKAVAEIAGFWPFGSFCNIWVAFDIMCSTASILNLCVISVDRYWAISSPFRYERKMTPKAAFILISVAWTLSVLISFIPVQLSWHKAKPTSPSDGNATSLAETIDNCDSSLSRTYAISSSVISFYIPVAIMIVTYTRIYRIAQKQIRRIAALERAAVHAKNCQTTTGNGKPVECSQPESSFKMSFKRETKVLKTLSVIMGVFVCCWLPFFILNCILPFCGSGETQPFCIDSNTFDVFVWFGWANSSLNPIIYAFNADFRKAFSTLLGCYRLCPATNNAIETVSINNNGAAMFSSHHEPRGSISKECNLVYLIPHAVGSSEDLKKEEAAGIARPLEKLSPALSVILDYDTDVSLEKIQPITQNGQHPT
D1 antag = human D1 dopamine receptor antagonism. 360,000 tested, 3.2% active. activity change, negative = inhibition, % at 10 µM. HEK293 TREx D1 cells, calcium flux, dopamine EC80; hits give low values; in the data active = activity change below about -30%; also: % is scaled to controls: 0 for no effect and ±100 for the full control effect
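Compound effects on dopamine-evoked calcium signalling were measured in tetracycline-induced HEK293 Trex D1 cells. Dopamine at EC80 followed a 180 s compound pre-read, and fluorescence was tracked kinetically for 180 s more.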
D1 agonist = activates the human D1 dopamine receptor. P21728. HEK293 T-REx D1 cells, calcium flux, agonist mode. activation, % at 2 µM. 360,000 tested, 1% active. AID 504660; also: 0% is about no effect
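Inducible HEK293 T-REx D1 cells, force-coupled to calcium signalling, were plated at 4000 cells/well with tetracycline and held overnight at 30 C. After no-wash calcium dye loading, compound-evoked calcium rise over 180 s flagged agonists.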
TRHR PAM = TRH receptor (human) allosteric enhancement. enhancement, % at 2 µM. P34981. 360,000 tested, 0.66% active. TRHR cells, fluo-8 calcium fluorescence, EC20 TRH enhancement. AID 493056; in the data active = enhancement above about 30%; also: 0% is about no effect
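TRHR-expressing cells loaded with fluo-8 calcium dye were read kinetically (ex 480/em 530) during compound addition, then stimulated with an EC20 of TRH (10 nM final). Enhancement of the Gq-mediated intracellular calcium response was scored.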
TRHR agonist = activates the human TRH receptor; P34981; TRHR cells, calcium flux fluo-8, FDSS agonist mode; activation, % at 2 µM; 360,000 tested, 0.18% active; AID 493084; also: 0% is about no effect
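Fluo-8-loaded TRHR cells; 10 s baseline, compound added, kinetic Ca2+ fluorescence read 1/s, agonist mode.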
Numbers without * were called inactive; ! = not active in a repeat. The list is not random: actives were taken first. Their share in the collection is about 4.7%. Rule as the data show it, unless noted: active = activation above about 30%; inactive = the rest.

SMILES | D1 potentiator | D1 antag | D1 agonist | TRHR PAM | TRHR agonist
COc1ccc(OC)c(N/C(N)=N/c2nc(C)cc(C)n2)c1 | -7.3 | -25.6 | 3.0 | 2.6 | 0.7
COc1ccc(CN2CC(C(=O)NCCc3ccc(C)cc3)CC2=O)cc1 (configuration not stated) | -1.6 | -47.4* | 0.4 | -1.2 | 0.4
CSc1nsc(/C=C/Nc2ccc(Cl)cc2)c1C#N | -5.5 | -5.8 | 5.6 | -2.5 | 1.0
O=c1c2cccnc2[nH]c(=S)n1Cc1ccccc1 | 3.6 | -7.7 | 2.2 | 31.7* | 0.2
CCCOc1ccccc1N/C(=N/c1nc(C)cc(C)n1)NC(=O)COc1ccc(OC)cc1 | -8.0 | 4.2 | 1.8 | 6.4 | 0.6
COc1ccc(NC(=O)c2c(N)c(C(=O)c3ccc(OC)cc3)n3ccccc23)cc1 | -2.1 | -4.4 | 0.1 | 6.1 | 0.2
O=C(CCCCCCC(=O)c1ccccc1)c1ccccc1 | -1.4 | -32.1* | 1.5 | -9.8 | -0.5
Cc1ccccc1OC(=O)c1cc(-c2ccc3c(c2)OCCO3)on1 | -1.6 | -46.4* | 7.9 | -2.9 | 0.0
CC(=O)c1c(C)n(-c2ccccc2)c2ccc(O)cc12 | -6.1 | -38.1* | -0.1 | 4.3 | -0.6
CCc1nc(SCC(=O)Nc2ccnc3ccccc23)n[nH]1 | -2.9 | -45.6* | 12.4 | -1.8 | 0.1
CC(C)c1ccccc1NC(=O)CSc1nnc(COc2ccccc2Cl)o1 | -0.8 | -8.6 | 38.3* | 0.4 | -0.6
CCOc1ccc(S(=O)(=O)N2CCCC(C(=O)NCc3cccnc3)C2)cc1 (configuration not stated) | -8.8 | -31.2* | 0.6 | -2.1 | -0.4
COc1ccc(S(=O)(=O)n2nc(C)c(S(=O)(=O)N3CCC(C)CC3)c2C)cc1OC | 1.2 | -4.2 | 5.8 | 2.3 | 0.0
Clc1ccc(Nc2c(-c3ccccc3Cl)nc3ccc(Cl)cn23)cc1 | -2.0 | -40.7* | -0.1 | 11.9 | 0.2
Cc1ccc2nc(NC(=O)COC(=O)c3ccco3)sc2c1 | -8.3 | -5.9 | 1.5 | 2.2 | 0.1
Cc1ccc(-n2nnnc2SCC(=O)Nc2cc(C)on2)c(C)c1 | -7.2 | -17.3 | 0.4 | 1.6 | -0.9
COc1ccc(-c2cc(C(=O)NCCc3ccccc3)c3c(-c4ccccc4)[nH]nc3n2)cc1OC | -1.2 | 2.3 | 4.4 | 4.4 | -0.9
COc1ccc(NC(=O)CCn2c(-c3ccc(F)cc3)cc(C(C)=O)c2C)c(OC)c1 | -7.4 | 6.8 | 3.4 | -1.4 | -0.4
COc1ccc(C(C)=O)cc1COC(=O)CNC(=O)c1ccc(Cl)cc1 | -5.5 | -1.5 | 4.1 | -7.9 | -1.5
COc1cccc(-c2nc3c(c(=O)[nH]c(=O)n3Cc3ccccc3)n2CCO)c1OC(F)F | -3.2 | -43.2* | 5.4 | 7.5 | -1.0
O=C(c1cccs1)N1CCCc2cc(NS(=O)(=O)c3ccc(Br)cc3)ccc21 | -0.1 | -39.9* | 1.4 | -2.8 | -0.4
COCCn1c(=O)[nH]c2cc(C(=O)NCCCN3CCN(c4ccc(F)cc4)CC3)ccc2c1=O | -2.9 | -39.3* | 1.6 | 4.9 | -0.2
COc1ccc(C(=O)N2CCc3cc(OC)c(OC)cc3C2COc2ccc3c(C)cc(=O)oc3c2)c(OC)c1 (configuration not stated) | 1.8 | -2.1 | 2.1 | 24.4 | -0.1
Cc1cccc(CSc2cn(CC(=O)N3CCOCC3)c3ccccc23)c1 | 0.9 | -33.4*! | 1.6 | -0.4 | -0.2
Cc1ccccc1NC(=O)c1oc2c(c1C)-c1nn(Cc3cccc(Cl)c3)cc1CC2 | -3.2 | 11.6 | 0.2 | -3.8 | 0.1
SMILES | D1 potentiator | D1 antag | D1 agonist | TRHR PAM | TRHR agonist
C=CCOc1ccccc1CN1CCC(Oc2ccc(C(=O)N3CCCC3)cc2)CC1 | -4.8 | -11.5 | 4.6 | -1.5 | 0.0
CCc1ccccc1NC(=O)c1sc(-n2nc(C)c(Cc3ccc4c(c3)OCO4)c2C)nc1C | 0.6 | -7.3 | 2.2 | 0.0 | -0.2
CCC1CN(C(=O)Nc2cc(Cl)c(OC)cc2OC)c2ccccc2O1 (configuration not stated) | 2.6 | -25.0 | 2.9 | 10.4 | -0.1
COc1ccc(NC(=O)c2cccc(NC(=O)c3ccccc3)c2)cc1 | -3.2 | -18.0 | 6.5 | 5.8 | -1.5
O=C(Cn1cc(S(=O)(=O)Cc2ccc(F)cc2)c2ccccc21)NCCc1ccccc1 | -3.1 | -12.6 | 2.0 | -8.2 | 0.7
CN(C)c1ccc(/C=C(\Cl)c2nc3ccccc3s2)cc1 | -0.9 | -35.8* | 99.3* | 0.5 | -0.7
COC(=O)c1c(NC(=O)c2ccc(OC)cc2OC)sc2c1CCCCC2 | -3.1 | 4.6 | -0.3 | -0.3 | 0.4
Cc1ccc(C(=O)NCC(c2ccc3c(c2)OCO3)N2CCN(c3ccc(F)cc3)CC2)cc1 (configuration not stated) | 2.3 | -10.0 | 0.7 | -0.9 | -0.4
CC(=O)Nc1ccc(S(=O)(=O)Nc2cccc(-c3ccc(N4CCC(C)CC4)nn3)c2)cc1 | -1.9 | 14.3 | 1.5 | 6.0 | 0.3
Cc1cc(=O)n(CC(=O)NC(C)c2ccccc2)c2c1c(C)nn2C (configuration not stated) | 0.2 | -0.8 | 7.6 | 0.0 | 0.2
Cc1ccc(N2CCN(c3cc(C)nc4c(-c5ccc(Cl)cc5)c(C)nn34)CC2C)cc1 (configuration not stated) | -3.4 | 0.6 | -0.1 | 4.0 | 0.4
COc1ccc(C)cc1NC(=O)c1ccccc1NS(=O)(=O)c1ccc(Cl)s1 | -4.2 | -30.8* | 23.9 | -8.5 | 3.4
CCS(=O)(=O)N1CCN(c2ccccc2)CC1 | -1.2 | -3.6 | 1.4 | 32.3* | -0.5
CCN(CC)c1ccc(/C=C2\C(=O)c3ccc(C(=O)O)cc3C2=O)cc1 | 9.4 | -8.0 | 354.0* | 24.3 | 106.2*
Cn1cc(CN2CCC(C(=O)Nc3cccc(-c4cscn4)c3)CC2)cn1 | -8.2 | -48.9* | 0.1 | -1.6 | 0.1
Cc1ccc2occ(-c3cc(-c4ccc(F)cc4)nc4c3COc3ccc(F)cc3-4)c(=O)c2c1 | -6.2 | -8.0 | -1.1 | 5.9 | 0.0
NC(=O)COC(=O)CN1C(=O)C2CCCCC2C1=O (configuration not stated) | 2.6 | 7.2 | 0.2 | -0.6 | 0.6
